Assay outcomes: PubChem BioAssay, several laboratories
Most compounds without a hit are left out; they make up all but 4.3% or so of the library.
Wnt bcat act: Wnt/beta-catenin pathway activation; Wnt/beta-catenin reporter cell assay, activator, plate reader; activation, % at 9.35 µM; hit rate 1.2% among 300,000; AID 743398; in the data active = activation above about 30%, passing the limit was not always enough; inconclusive = no clear call, values can overlap the other calls;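 also: 0% = neutral control wells and 100% = positive control wells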
SMARCA2 activ: increases SMARCA2 function in MMTV reporter cells. MG213 cells, MMTV-luciferase reporter, dexamethasone, overnight. activation, % at 9.1 µM. hit rate 1% among 370,000; in the data active = activation above about 7.8%;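 also: 0% = vehicle wells and 100% = reference activator wells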
MLL AF4-AF9 inh: inhibitors of human MLL-AF4/AF9 interaction | inhibition, % at 10 µM | AlphaScreen, biotin-AF4 peptide binding to FLAG-AF9 | AID 651704 | hit rate 0.47% among 350,000;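 active = every replicate reaching a set inhibition limit, whatever the replicate mean, cut at about 25% in these data; inconclusive = mean inhibition reaches that limit but some replicates miss it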;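 also: 0% = plate neutral control median and 100% = total signal loss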
MITF TRPM1 HTS: MITF TRPM1 promoter activation in melanoma cells; SK-MEL-5 TRPM1-promoter luciferase, 24 h; % of positive control, neutral wells = 0; activation, % at 12.5 µM; hit rate 0.75% among 300,000;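 active = mean activation of at least 80% with every replicate also reaching 80%; inconclusive = mean reaches 80% but some replicate falls short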;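 also: 0% = neutral control wells and 100% = parthenolide positive control wells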
FGF22 binding: shifts melting point of recombinant human FGF22; recombinant FGF22 thermal shift, SYPRO orange fluorescence; percent of sucrose octasulfate shift, DMSO zero; activity (Tm shift, normalised), % at 9.99 µM; hit rate 1.5% among 340,000; AID 651658;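 active = mean Tm shift, scaled 0 neutral to 100 positive control, at about 1.3% or above, every replicate too, limit read from the data; inconclusive = no clear call, values can overlap the other calls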
Target sequence (Q9HCT0 whole entry, looked up): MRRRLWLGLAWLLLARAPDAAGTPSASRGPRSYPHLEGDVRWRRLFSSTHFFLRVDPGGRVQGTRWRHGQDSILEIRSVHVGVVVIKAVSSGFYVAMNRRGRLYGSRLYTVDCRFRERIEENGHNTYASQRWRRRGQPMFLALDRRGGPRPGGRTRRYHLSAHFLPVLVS
esBAF inh: SWI/SNF esBAF complex inhibition. mouse ES cells, Bmi1-luciferase knock-in reporter, 24 h; 100% = twice the neutral-well signal. reporter increase, % at 12.5 µM. hit rate 2% among 350,000; in the data active = activation above about 40%; inconclusive = no clear call, values can overlap the other calls;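 also: 0% = median of the plate's neutral control wells and 100% = double that signal; a rise in the Bmi1 reporter signal indicates esBAF inhibition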
* hit, by the source's call; ? = inconclusive; . = no result given; ! = not active in a repeat.

SMILES	Wnt bcat act	SMARCA2 activ	MLL AF4-AF9 inh	MITF TRPM1 HTS	FGF22 binding	esBAF inh
COc1ccc(S(=O)(=O)NCC(=O)Nc2ccc(F)cc2)cc1	1	-2	-1	1	0	-9
COc1cc(/C=N/Nc2ccc([N+](=O)[O-])cn2)cc(OC)c1O	-10	-1	0	11	0	.
COc1ccc2c3c(n(C)c2c1)[C@H](CO)N(CC1CC1)CC31CN(Cc2ccc(F)cc2)C1	.	.	31*	.	.	.
COc1ccccc1C#Cc1ccc2c(c1)[C@@H]1[C@@H](CCN1C(=O)c1ccccc1)[C@H](CO)N2	.	.	-2	.	.	.
CCCN1[C@@H]2c3ccc(-c4ccc(F)cc4)c(=O)n3C[C@@H]2[C@@H](CO)[C@@H]1C(=O)N[C@H](C)c1ccccc1	.	.	8	.	0	3
C[C@@H]1CN([C@@H](C)CO)C(=O)c2cc(NC(=O)Nc3ccccc3)ccc2O[C@H]1CN(C)S(=O)(=O)c1cn(C)cn1	.	.	1	.	0	-5
COC(=O)c1ccc(NC(=O)Nc2ccc(OC)cc2)cc1	1	0	-5	33	0	12
O=C(NCC1CCCO1)c1ccc(NS(=O)(=O)c2ccccc2)cc1 (stereo not drawn)	-1	-3	-3	2	45*	-1
NC(=O)c1ccccc1OCC(=O)Nc1ccc2c(c1)CCC2	27	0	3	93*	0	97*
Cc1cc(OCc2cc(C(=O)N(C)Cc3ccccn3)no2)cc(C)c1Cl	?	8	-1	97*	0	75*
O=C(OCc1nc2ccccc2s1)c1cnccn1	.	7	.	42	.	55*
CC(C)C(=O)N=C1SC2CS(=O)(=O)CC2N1Cc1ccccc1 (stereo not drawn)	-7	2	-4	-3	43*	.
COc1ccc(S(=O)(=O)Nc2ccc3c(c2)C(=O)N([C@H](C)CO)C[C@H](C)[C@H](CN(C)C(=O)c2ccncc2)OCCCC[C@H](C)O3)cc1	.	.	-1	.	0	0
CCN(C[C@H]1N[C@@](C)(C(=O)OC)[C@H]2C(=O)N(C)C(=O)[C@@H]12)C(=O)COC	-1	2	0	4	43*	-5
O=C(NC(=S)Nc1ccccc1)C1CCCCC1	6	3	0	50	0	41*
COc1ccc(OC)c2c1sc(=NC(=O)c1ccco1)n2C	1	-1	-4	-6	0	8
O=S(=O)(Nc1cc(S(=O)(=O)N2CCOCC2)ccc1O)c1ccc2c(c1)OCCCO2	1	-2	-4	4	0	8
O=C(c1ccccc1)c1cc2ccccc2oc1=O	-1	1	-1	29	0	48
O=[N+]([O-])c1ccccc1/C=N/OCc1ccccc1	24	5	-1	101*	0	65*
CCc1ccc2nc(NC(=O)C3CCN(c4ncnc5sc(C)c(C)c45)CC3)sc2c1	22	5	3	20	0	60*
CC(C)(C)c1nc(SCC(=O)N2CC(=O)Nc3ccccc32)c2ccccc2n1	-10	1	-2	-11	44*	.
Clc1ccc(-c2c[nH]c3ccccc23)nn1	-12	2	0	1	43*	27
O=C(C[C@@H]1C[C@H]2c3cc(NC(=O)NC4CCCC4)ccc3O[C@H]2[C@H](CO)O1)NCc1ccc(Cl)cc1	.	.	1	.	0	0
CCCc1nnc(NC(=O)Nc2ccccc2OC)s1	.	3	.	71	.	.
C[C@@H]1CCCCO[C@H](CN(C)C(=O)Cc2ccccc2)[C@@H](C)CN([C@H](C)CO)C(=O)c2cc(NS(=O)(=O)c3cn(C)cn3)ccc2O1	.	.	-2	.	0	1
SMILES	Wnt bcat act	SMARCA2 activ	MLL AF4-AF9 inh	MITF TRPM1 HTS	FGF22 binding	esBAF inh
CCCCC(=O)Nc1ccc(C(=O)NCCc2ccccc2)cc1	19	2	.	35	.	.
O=C(Nc1ccc(C(=O)c2ccccc2)cc1)c1ccccc1	51*	1	-1	127*	0	61*
Cc1ccc(C(=O)OCC(=O)N2CCCc3ccccc32)cc1C	7	0	0	19	.	8
Clc1ccc(Cn2c(/C=C/c3ccco3)nc3ccccc32)cc1	34*	0	.	45	.	.
O=C(CSC1=NS(=O)(=O)c2ccccc21)Nc1ccccc1	-22	0	-15	-48	0	50*
CN1C(=O)c2cc(NC(=O)C3CCCC3)ccc2OC[C@@H]2O[C@H](CC(=O)NCC(F)(F)F)CC[C@@H]21	.	.	-1	.	0	2
Clc1cccc(-c2nc(NCCCN3CCOCC3)c3ccccc3n2)c1	0	-3	2	-2	1	-7
CCOC(=O)c1nnn2c1nc(N1CCOCC1)c1ccccc12	1	-1	2	.	0	.
CC(C)CN(C(=O)CCNC(=O)c1ccccc1Cl)C1CCS(=O)(=O)C1 (stereo not drawn)	32*	-3	0	1	0	0
Cc1cc(-c2nnc(SCC(=O)c3ccc(F)cc3)o2)no1	-3	0	-2	18	44*	.
Cc1csc2ncc(C(=O)Nc3ccc(C(F)(F)F)cc3)c(=O)n12	-1	2	2	-8	0	-1
O=C(NCc1cccnc1)c1cc(-c2ccccc2)on1	.	3	.	19	.	47*
O=C(COC(=O)Cc1ccc(Br)cc1)NC1CCCC1	-1	6	-2	-2	43*	-3
O=C(Nc1ccccc1F)N[C@@H]1CC[C@@H](CCNC(=O)C2CCC2)O[C@H]1CO	.	.	-4	.	0	-1
COc1ccc(-c2cc(=O)[nH]c3ccccc23)cc1	-1	-1	3	-11	0	4
Cc1ccccc1S(=O)(=O)NCC[C@@H]1CC[C@@H](NC(=O)C2CCCC2)[C@H](CO)O1	.	.	-1	.	0	3
C[C@@H]1CCCCO[C@@H](CN(C)Cc2ccc(C(F)(F)F)cc2)[C@@H](C)CN([C@H](C)CO)C(=O)c2cc(NC(=O)CCCCCC(=O)Nc3ccccc3N)ccc2O1	.	.	1	.	0	.
O=C(NCCc1c[nH]c2ccccc12)c1cnc2sccn2c1=O	8	7	3	37	0	76*
Cc1c(Cl)cccc1NC(=O)CSc1sc2c(O)cc(=O)[nH]c2c1C#N	-1	-2	6	-12	41	3
OC(CN1CCCCC1)c1ccc(Br)cc1 (stereo not drawn)	-7	-2	-2	4	44*	-13
CS(=O)(=O)Nc1ccc2c(c1)[C@@H]1C[C@H](CC(=O)NCc3ccncc3)O[C@H](CO)[C@@H]1O2	.	.	1	.	1	1
CCCn1nc2cc(C(=O)NCCc3cccs3)ccc2c1OCC	19	4	0	71	0	72*
COc1ccc(-c2cc(C(=O)NC3CCCCC3)no2)cc1OC	-4	4	0	7	1	1
